According to PubChem BioAssay AID1851 (National Center for Advancing Translational Sciences (NCATS), 2009):
Screen size: about 16,000 compounds; about 5,700 (36%) were called active. About 24% were inconclusive and are not listed. Some of the results follow. Values without a mark were called inactive. Calls follow the shape of the dose curve; as a rule, active = well fitted curve in the direction sought with a large enough effect; inconclusive = small, poorly fitted or top-dose-only effect, or effect the other way; inactive = no such curve, though single readings can be large or run the other way.

Biological target: Cytochrome P450 1A2 (Homo sapiens) (UniProt P05177)
Sequence (P05177 whole entry, looked up): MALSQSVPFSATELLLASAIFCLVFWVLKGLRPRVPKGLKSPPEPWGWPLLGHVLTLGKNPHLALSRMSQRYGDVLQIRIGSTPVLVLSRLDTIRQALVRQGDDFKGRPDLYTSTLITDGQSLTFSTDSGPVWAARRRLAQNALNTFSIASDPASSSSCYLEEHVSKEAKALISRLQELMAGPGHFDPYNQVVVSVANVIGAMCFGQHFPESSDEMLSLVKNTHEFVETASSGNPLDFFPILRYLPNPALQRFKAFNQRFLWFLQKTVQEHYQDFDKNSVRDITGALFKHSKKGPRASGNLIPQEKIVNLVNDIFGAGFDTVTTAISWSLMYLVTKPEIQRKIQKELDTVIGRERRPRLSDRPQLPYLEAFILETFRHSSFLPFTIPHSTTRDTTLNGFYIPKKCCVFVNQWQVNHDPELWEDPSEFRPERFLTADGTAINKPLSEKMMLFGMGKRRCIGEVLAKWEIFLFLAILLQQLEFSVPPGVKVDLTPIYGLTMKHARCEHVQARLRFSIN
Assay: Cytochrome panel assay with activity outcomes
Conditions: recombinant CYP, pro-luciferin dealkylation, luminescence, p450-cyp1a2; series mostly up to 57.1 µM; activity, negative = inhibition: at the top concentration
% is scaled to controls: 0 for no effect and ±100 for the full control effect.

| Structure (SMILES) | AC50 | activity, negative = inhibition |
| --- | --- | --- |
| CCOC(=O)C1CCCN(S(=O)(=O)c2ccccc2)C1 (stereo not drawn) | – | -11.5% |
| COc1ccc(-c2nc3c([nH]2)c(=O)n(C)c(=O)n3C)c(OC)c1 | 2 µM (active) | – |
| Cc1ccc(/C(N)=N/OC(=O)Cc2cccs2)cc1 | 15.8 µM (active) | – |
| CC(=O)N[C@H](Cc1ccc(O)cc1)C(=O)O | – | -11.8% [at 11.4 µM] |
| O=C(NC(=S)Nc1cccc(Cl)c1N1CCCCC1)c1cccs1 | 10 µM (active) | – |
| O=C(O)c1cc(-c2ccncc2)nc2ccccc12 | – | -9.92% [at 11.4 µM] |
| CCCN1C(=O)C(NC(C)=O)c2cc(OC)ccc21 (stereo not drawn) | 7.08 µM (active) | – |
| CCOC(=O)N1CCN(C(=O)c2oc3ccc(S(=O)(=O)N4CCCCC4)cc3c2C)CC1 | – | -2.68% |
| CCOC(=O)c1[nH]c2cc(OC)c(OC)cc2c1NC(=O)c1nonc1C | 1 µM (active) | – |
| COc1ncc2nc(-c3ccc(Cl)cc3)c(=O)n(-c3ccccc3)c2n1 | 1.58 µM (active) | – |
| Cc1n[nH]c(=S)n1/N=C/c1ccccc1OCc1ccc(Cl)cc1 | 1.58 µM (active) | – |
| CCc1ccc(C(CC(=O)c2ccc(Cl)cc2)C(=O)O)cc1 (stereo not drawn) | – | 7.03% |
| Cc1cnnn1-c1ccc(C(=O)CCl)cc1 | 2.82 µM (active) | – |
| NCC1CCC(C(=O)O)CC1 (stereo not drawn) | – | -3.69% [at 25.6 µM] |
| CCCCc1cc(=O)oc2cc(OCC(=O)N(CC)CC)ccc12 | 12.6 µM (active) | – |
| CC(=O)OC[C@H]1O[C@@H](O/N=C2/[C@H]3O[C@@H]3[C@@H](O)[C@H]3[C@H]2CCn2c(=O)n(-c4ccccc4)c(=O)n23)[C@H](OC(C)=O)[C@@H](OC(C)=O)[C@@H]1OC(C)=O | – | 1.98% [at 11.4 µM] |
| Cc1noc(C)c1C(=O)N1CCC2(CCCN(c3ccncc3)C2)CC1 | – | 7.42% |
| CCOC(=O)c1c(NC(=O)CCCN2CCOCC2)sc2c1CC(C)(C)OC2 | 14.1 µM (active) | – |
| COc1ccc(NC(=O)N2CC3(CCN(S(C)(=O)=O)CC3)C2)cc1 | – | -4.57% |
| CCCCNCCOCCSc1ccc(Cl)cc1 | 12.6 µM (active) | – |
| COCC(=O)N1CCC2(CCN(Cc3ccncc3)CC2)CC1 | 10 µM (active) | – |
| Cc1ccc2[nH]c(=O)c(NC(N)=S)nc2c1 | 4.47 µM (active) | – |
| O=C1c2ccccc2C(=O)N1CCCCN(C(=O)c1ccc([N+](=O)[O-])cc1)c1ccc(Cl)cc1 | – | -16.4% |
| Cc1cccc(NC(=S)N2CCC(N(C)CC3CCCO3)CC2)c1C (stereo not drawn) | – | 3.1% |
| CCOC(=O)C[n+]1c(C)sc2ccc(OC)cc21 | 14.1 µM (active) | – |
| C[C@H](CO)NC(=O)[C@@H]1C[C@H]1[C@@H](NP(=O)(c1ccccc1)c1ccccc1)c1ccccc1 | – | -9.59% |
| O=C(NCCC[N+]1=CC=N[C@H]1c1ccccc1)N1CCCc2nc(-c3ccc(Br)cc3)ccc21 | – | 7.37% [at 11.4 µM] |
| CCOC(=O)c1c(-c2ccc(C)cc2)csc1NC(=O)C1CC=CCC1C(=O)O (stereo not drawn) | 12.6 µM (active) | – |
